This note sets out measurements from PubChem BioAssay.

For one assay, the target named is Albumin (Bos taurus) (UniProt P02769). The assay can be described thus: bovine serum albumin binders on microarray, profiling panel, artefact control for SMM control protein annotation, biochemical, small-molecule microarray, Alexa647 label, 635/667 nm fluorescence (AID 1118).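 Further: score merges 667 nm emission intensity and signal-to-noise per printed compound spot.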 The settings on record: BSA-A647 binding, fluorescence 635 nm, higher = more signal.
Albumin (Bos taurus), sequence (P02769 whole entry, looked up): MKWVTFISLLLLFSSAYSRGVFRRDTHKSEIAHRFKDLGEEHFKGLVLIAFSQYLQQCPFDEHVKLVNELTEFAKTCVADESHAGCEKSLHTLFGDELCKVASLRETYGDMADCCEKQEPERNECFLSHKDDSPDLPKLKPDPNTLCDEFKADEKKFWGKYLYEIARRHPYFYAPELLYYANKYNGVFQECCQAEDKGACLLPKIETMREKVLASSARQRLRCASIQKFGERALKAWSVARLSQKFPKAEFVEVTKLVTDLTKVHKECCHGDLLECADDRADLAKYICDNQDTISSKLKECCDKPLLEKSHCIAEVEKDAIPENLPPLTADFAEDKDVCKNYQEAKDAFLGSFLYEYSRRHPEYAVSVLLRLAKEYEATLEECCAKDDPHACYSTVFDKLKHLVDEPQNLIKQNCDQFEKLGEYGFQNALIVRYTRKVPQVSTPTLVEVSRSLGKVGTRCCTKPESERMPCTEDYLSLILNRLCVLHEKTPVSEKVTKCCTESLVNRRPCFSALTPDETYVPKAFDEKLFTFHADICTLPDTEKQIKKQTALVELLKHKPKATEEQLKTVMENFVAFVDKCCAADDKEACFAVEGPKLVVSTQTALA
The nature of assay [1]: small-molecule microarray binders of probe aXIP, primary screen, biochemical, NeuroSMM set, 635/667 nm fluorescence (AID 1119).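 Further: probe is the protein aXip251-270 applied at 1 µg/mL to compound-printed slides; binding of probe to printed compounds measured as 667 nm fluorescence plus signal to noise.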 The settings on record: higher = more signal, called active from +8 up or from −8 down.
The nature of assay [2]: small-molecule binders of probe aNOTCH3, primary screen, biochemical, small-molecule microarray, 635/667 nm fluorescence (AID 1120).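 Further: probe is a biotin-tagged antibody raised against NOTCH3 rather than NOTCH3 protein; score merges spot fluorescence near 667 nm with spot signal to noise.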 To be noted: higher = more signal.
Assay [3] can be described thus: small-molecule binders of probe aNOTCH2, primary screen, biochemical, small-molecule microarray, 635/667 nm fluorescence (AID 1121).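 Further: score merges feature fluorescence read at 667 nm with its signal to noise.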 The settings on record: higher = more signal.
The target of assay [4] is Carbonic anhydrase 2 (Homo sapiens) (UniProt P00918). The assay can be described thus: CAII small-molecule binders, profiling panel, biochemical, small-molecule microarray, Alexa647-labelled CAII (AID 1122). The settings on record: CAII-A647 binding fluorescence, higher = more signal.
A short description of assay [5]: COS7 lysate on small-molecule microarray, probe aHis, 635 nm (AID 1123).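 Further: z-score combines 667nm fluorescence intensity with signal-to-noise per printed compound spot.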 The settings on record: COS7 cell lysate, fluorescence, higher = more signal.
Assay [6] in a line: compound binding in COS7 lysate, probe aLAP1, primary screen, cell lysate, small-molecule microarray (AID 1124).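 Further: lysate comes from COS7 cells expressing LAP1 and is applied at 0.3 µg/mL; score merges spot fluorescence near 667 nm with signal-to-noise over triplicate slides.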 The settings on record: probe aLAP1, fluorescence, higher = more signal.
The test system of a further assay is Sam68 (KHDRBS1). Put plainly: Sam68 small-molecule binders, primary screen, biochemical, small-molecule microarray, 635 nm fluorescence (AID 1125).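 Further: score merges 667 nm channel intensity with signal to noise over triplicate slides.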 To be noted: small-molecule microarray binding, higher = more signal.
The subject of assay [7] is Chordin-like protein 2 (CHRDL2). Put plainly: CHRDL2 small-molecule binders, primary screen, biochemical, small-molecule microarray, 635 nm fluorescence (AID 1126).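 Further: printed compound slides probed with Chrdl2 protein at 4 µg/mL for 1 h at 4 C; score merges 667 nm emission intensity with signal to noise over three replicate slides.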 The settings on record: small-molecule microarray binding, fluorescence 635 nm; higher = more signal.
In assay [8] the target is Concanavalin-A (Canavalia ensiformis) (UniProt P02866). The assay can be described thus: ConA small-molecule binders, primary screen, artefact control for SMM control protein annotation, biochemical, small-molecule microarray, Alexa647 label, 635 nm (AID 1127).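 Further: z combines 667 nm emission intensity with signal-to-noise across three replicate slides.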 The settings on record: ConA-A647 binding fluorescence, higher = more signal.
Concanavalin-A (Canavalia ensiformis), sequence (P02866 whole entry, looked up): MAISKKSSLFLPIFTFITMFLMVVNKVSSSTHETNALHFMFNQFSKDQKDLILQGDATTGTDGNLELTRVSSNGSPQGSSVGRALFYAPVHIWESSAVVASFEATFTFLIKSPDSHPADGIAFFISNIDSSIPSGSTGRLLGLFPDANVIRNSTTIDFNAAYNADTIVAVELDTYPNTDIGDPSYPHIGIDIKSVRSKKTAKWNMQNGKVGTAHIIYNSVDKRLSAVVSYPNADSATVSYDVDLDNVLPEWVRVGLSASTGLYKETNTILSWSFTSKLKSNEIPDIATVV
Assay [9] can be described thus: anti-His antibody binders, primary screen, artefact control for SMM control protein annotation, biochemical, small-molecule microarray, 635 nm fluorescence (AID 1128).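 Further: score merges feature fluorescence with signal-to-noise for each printed compound spot.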 The settings on record: anti-His Alexa647 antibody binding, higher = more signal.
Assay [10] deals with Human papillomavirus type 1a E7 protein (residues 1-88). The assay can be described thus: HPV1a E7 small-molecule binders, primary screen, biochemical, small-molecule microarray, residues 1-88, 635 nm (AID 1129). The settings on record: small-molecule microarray binding, fluorescence 635 nm; higher = more signal.
For assay [11], the target named is Focal adhesion kinase 1 (Homo sapiens) (UniProt Q05397). Put plainly: small-molecule microarray binders of FAK, primary screen, biochemical, 635/667 nm fluorescence, BSA, DTT (AID 1130).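 Further: composite of spot emission at 667 nm and signal to noise over triplicate slides.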 The settings on record: PTK2 binding, 635 nm fluorescence, higher = more signal.
Focal adhesion kinase 1 (Homo sapiens), sequence (Q05397 whole entry, looked up): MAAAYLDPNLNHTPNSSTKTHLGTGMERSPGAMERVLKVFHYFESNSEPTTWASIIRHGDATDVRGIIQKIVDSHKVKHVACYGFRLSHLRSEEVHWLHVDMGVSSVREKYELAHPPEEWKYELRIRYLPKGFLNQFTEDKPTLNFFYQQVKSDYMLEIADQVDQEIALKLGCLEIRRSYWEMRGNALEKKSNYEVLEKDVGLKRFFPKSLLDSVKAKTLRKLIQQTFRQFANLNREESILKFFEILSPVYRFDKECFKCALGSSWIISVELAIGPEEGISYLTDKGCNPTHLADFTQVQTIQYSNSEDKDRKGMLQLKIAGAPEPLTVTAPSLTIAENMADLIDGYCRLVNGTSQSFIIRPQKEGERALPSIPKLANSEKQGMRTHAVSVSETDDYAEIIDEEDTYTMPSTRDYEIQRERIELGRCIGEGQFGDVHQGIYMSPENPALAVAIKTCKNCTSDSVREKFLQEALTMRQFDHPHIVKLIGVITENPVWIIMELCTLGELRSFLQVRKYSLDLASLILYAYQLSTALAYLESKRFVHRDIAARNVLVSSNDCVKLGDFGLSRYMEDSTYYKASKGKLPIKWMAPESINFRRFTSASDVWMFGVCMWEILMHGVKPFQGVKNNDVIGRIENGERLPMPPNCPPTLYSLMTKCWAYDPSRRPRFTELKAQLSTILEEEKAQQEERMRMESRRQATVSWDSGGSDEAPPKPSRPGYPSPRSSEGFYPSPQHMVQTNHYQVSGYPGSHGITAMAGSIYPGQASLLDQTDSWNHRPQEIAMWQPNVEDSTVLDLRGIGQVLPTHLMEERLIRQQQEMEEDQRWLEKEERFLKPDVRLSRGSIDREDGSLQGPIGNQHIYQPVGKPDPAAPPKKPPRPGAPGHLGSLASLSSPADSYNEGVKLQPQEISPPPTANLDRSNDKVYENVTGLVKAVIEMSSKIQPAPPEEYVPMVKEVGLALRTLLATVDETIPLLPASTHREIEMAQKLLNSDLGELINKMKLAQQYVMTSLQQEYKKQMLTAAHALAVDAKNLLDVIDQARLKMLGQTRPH
For assay [12], the system named is Fibrinogen (Alexa647-labelled). Put plainly: fibrinogen binders on compound microarrays, profiling panel, artefact control for SMM control-protein annotation, biochemical, small-molecule microarray, 635/667 nm fluorescence (AID 1131).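 Further: z-score merges 667 nm fluorescence with per-spot signal-to-noise over triplicate slides.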 To be noted: fibrinogen-A647 binding fluorescence, higher = more signal.
Assay [13] deals with Follistatin (Homo sapiens) (UniProt P19883). Put plainly: follistatin binders on small-molecule microarrays, primary screen, biochemical, small-molecule microarray, 635/667 nm fluorescence (AID 1132). The settings on record: FST binding, 635 nm fluorescence, higher = more signal.
Follistatin (Homo sapiens), sequence (P19883 whole entry, looked up): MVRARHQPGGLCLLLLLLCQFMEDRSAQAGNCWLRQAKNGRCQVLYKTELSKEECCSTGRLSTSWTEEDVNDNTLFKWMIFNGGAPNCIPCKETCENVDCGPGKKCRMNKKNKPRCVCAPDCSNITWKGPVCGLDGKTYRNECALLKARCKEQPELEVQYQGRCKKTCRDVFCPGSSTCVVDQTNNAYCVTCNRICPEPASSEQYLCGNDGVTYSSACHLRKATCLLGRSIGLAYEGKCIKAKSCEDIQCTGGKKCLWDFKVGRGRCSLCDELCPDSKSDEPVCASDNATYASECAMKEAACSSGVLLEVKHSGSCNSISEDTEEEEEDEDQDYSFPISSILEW
Assay [14] has as its target Fibroblast growth factor 2 (Homo sapiens) (UniProt P09038). The assay can be described thus: FGF2 binders on small-molecule microarrays, primary screen, biochemical, small-molecule microarray, 635/667 nm fluorescence (AID 1133). The settings on record: small-molecule microarray binding, FGF2, fluorescence 635/667; higher = more signal.
The nature of assay [15]: mitochondrial membrane potential change in A549 cells, profiling panel, cell-based, JC-1 fluorescence, basal, 24 h, 100 nL (AID 1138).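 Further: A549 lung adenocarcinoma cells under basal conditions with no added stimulus; test concentration not given here.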 To be noted: higher = more signal.
The subject of the next assay is Lefty1. The assay can be described thus: Lefty1 binders on small-molecule microarrays, primary screen, biochemical, small-molecule microarray, 635/667 nm fluorescence (AID 1139). To be noted: small-molecule microarray binding, fluorescence 635/667; higher = more signal.
Assay [16] deals with wheat germ agglutinin (Triticum aestivum), Alexa647-labelled. The assay can be described thus: wheat germ agglutinin binders on compound microarrays, profiling panel, artefact control for SMM control-protein annotation, biochemical, small-molecule microarray, 635/667 nm fluorescence (AID 1140).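 Further: score merges 667 nm feature emission with signal to noise over triplicate slides.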 To be noted: WGA-A647 binding, 635 nm fluorescence, higher = more signal.
In assay [17] the target is Luciferin 4-monooxygenase (Photinus pyralis) (UniProt P08659). Put plainly: firefly luciferase enzyme inhibitors, primary screen, biochemical, luminescence, purified enzyme, 2006 set (AID 1141).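 Further: cell-free assay with purified firefly luciferase at 100 ng per well in PBS; test concentration not given here.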 To be noted: SteadyGlo luminescence, 30 min, higher = more signal, called active from +8 up or from −8 down.
Luciferin 4-monooxygenase (Photinus pyralis), sequence (P08659 whole entry, looked up): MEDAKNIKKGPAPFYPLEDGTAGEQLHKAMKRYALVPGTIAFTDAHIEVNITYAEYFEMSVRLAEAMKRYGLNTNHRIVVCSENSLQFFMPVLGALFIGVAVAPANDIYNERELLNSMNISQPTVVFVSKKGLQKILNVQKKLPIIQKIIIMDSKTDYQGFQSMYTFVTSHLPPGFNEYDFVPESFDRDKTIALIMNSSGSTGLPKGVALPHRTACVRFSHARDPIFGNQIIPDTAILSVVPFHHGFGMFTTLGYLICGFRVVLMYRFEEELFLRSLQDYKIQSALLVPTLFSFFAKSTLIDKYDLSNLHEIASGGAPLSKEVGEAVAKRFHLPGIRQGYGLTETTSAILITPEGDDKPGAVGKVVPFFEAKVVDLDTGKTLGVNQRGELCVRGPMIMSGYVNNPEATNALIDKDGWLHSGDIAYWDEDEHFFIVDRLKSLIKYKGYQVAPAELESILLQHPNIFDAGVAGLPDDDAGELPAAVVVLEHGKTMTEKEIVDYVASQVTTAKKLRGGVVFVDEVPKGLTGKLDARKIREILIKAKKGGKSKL

Activity calls are given as the source filed them.

Fibroblast growth factor 2 (Homo sapiens), sequence (P09038 whole entry, looked up): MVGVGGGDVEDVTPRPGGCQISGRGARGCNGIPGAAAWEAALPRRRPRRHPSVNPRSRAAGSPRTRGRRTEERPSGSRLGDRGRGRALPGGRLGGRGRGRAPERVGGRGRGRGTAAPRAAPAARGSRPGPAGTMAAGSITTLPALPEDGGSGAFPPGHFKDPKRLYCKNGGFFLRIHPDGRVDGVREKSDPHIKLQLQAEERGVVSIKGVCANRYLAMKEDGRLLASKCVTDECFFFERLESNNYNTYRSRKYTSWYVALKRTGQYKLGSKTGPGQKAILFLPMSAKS

As for `O=C1CS(=O)(=O)C(c2cccc([N+](=O)[O-])c2)N1c1ccccc1` (stereo not given), the composite z-score with Albumin (Bos taurus) worked out at 0.501; in assay [2], 0.482; in [3], 0.48; in assay [4], 0.787; in assay [5], 0.904; in assay [6], 0.85. Also, the composite z-score with Sam68 (KHDRBS1) was 0.329; in [7] it was 0.527; in [8], 0.353; in [9], 1.67; in [10] it was 1.16; in [11], 0.596. Moreover, the composite z-score in assay [12] is 0.522; in assay [13] it was 0.469; in assay [14] it was 0.698; in the assay with Lefty1, -0.269; in assay [16], 0.909. In assay [1], the composite Z-score is 1.11 (inactive). For the same compound, the z-score in [15] is 1.53; in assay [17], -1.61 (inactive).

As to `COc1ccc(C#Cc2ccc3c(c2)[C@]2(C(=O)N3)[C@H](C(=O)O)[C@H]3C(=O)O[C@H](c4ccccc4)[C@H](c4ccccc4)N3[C@@H]2c2ccc(O)cc2)cc1`, the composite z-score in the assay with Albumin (Bos taurus) is 0.314; in assay [2] it was -0.243; in assay [3] it was -0.0664; in assay [4], 0.659; in assay [5], 1.15; in assay [6], 0.577. In addition, the composite z-score is 0.285 in the assay with Sam68 (KHDRBS1); -0.844 in [7]; -0.425 in assay [8]; -0.272 in assay [9]; 0.691 in [10]; 0.0564 in assay [11]. Besides, the composite z-score is -0.142 in [12]; -0.474 in assay [13]; -0.521 in assay [14]; -0.422 with Lefty1; 0.208 in [16]. For the same compound, the composite Z-score in [1] was -0.118 (inactive). For the same compound, the z-score was -2.42 in assay [15] and -1.01 (inactive) in [17].

Take `C=CCC(OC(C)=O)[C@@H]1[C@@H](N(Cc2cc3ccccc3o2)C(=O)Cc2ccc(F)cc2)c2cc(OCCCO)ccc2N1C(=O)Cc1ccc2ccccc2c1` (stereo not given in full): the composite z-score was 0.533 in the assay with Albumin (Bos taurus); -0.0311 in [2]; -0.104 in assay [3]; -0.208 in [4]; 0.615 in assay [5]; -0.0657 in assay [6]. Besides, the composite z-score with Sam68 (KHDRBS1) was -0.39; in assay [7], -0.21; in assay [8], 0.296; in assay [9], -0.748; in assay [10], -0.682; in assay [11], -0.308. For the same compound, the composite z-score in [12] is 0.397; in assay [13], 0.0648; in assay [14], -0.408; with Lefty1, -0.0725; in [16], -0.286. In addition, the composite Z-score in assay [1] is 0.242 (inactive). The z-score was 1.75 in assay [15] and -0.826 (inactive) in assay [17].

With `CCOC(=O)C[C@H]1[C@H](OC(=O)c2ccccc2-c2ccccc2)[C@@H](NC(=O)c2ccc3ccccc3c2)c2cc(OCCCO)ccc2N1C(=O)c1ccccc1`, the composite z-score is 0.5 in the assay with Albumin (Bos taurus); 0.138 in [2]; -0.206 in assay [3]; 0.355 in [4]; 0.462 in [5]; -0.0843 in [6]. For the same compound, the composite z-score in the assay on Sam68 (KHDRBS1) turned out to be 0.735; in [7] it was 0.578; in assay [8] it was 0.215; in [9], 1.49; in [10] it was 0.844; in assay [11] it was 0.288. Also, the composite z-score is 0.609 in assay [12]; 0.91 in assay [13]; 1.08 in [14]; 0.868 in the assay on Lefty1; -0.0223 in assay [16]. Further, the composite Z-score in assay [1] was -0.0287 (inactive). Moreover, the z-score in assay [15] was 1.04; in assay [17] it was -0.124 (inactive).

Regarding `CS(=O)(=O)CCOC(=O)C1=CC(c2ccc(CO)cc2)=CC(C2CC2)N(Cc2sc3ccccc3c2Cl)C=C1C(=O)OCCS(C)(=O)=O` (stereo not given), the composite z-score was 0.52 with Albumin (Bos taurus); 0.029 in assay [2]; -0.0839 in [3]; 0.815 in assay [4]; 0.737 in assay [5]; 0.55 in [6]. Moreover, the composite z-score came to 1.03 with Sam68 (KHDRBS1); 0.802 in assay [7]; 1.11 in assay [8]; 1.27 in assay [9]; 0.795 in assay [10]; 0.716 in [11]. The composite z-score in [12] is 0.88; in [13], 1.28; in [14], 0.881; in the assay with Lefty1, 0.851; in assay [16] it was 0.861. In addition, the composite Z-score in assay [1] was 0.42 (inactive). For the same compound, the z-score was 2.04 in assay [15] and -1.86 (inactive) in assay [17].
